From PubChem BioAssay AID488908 (National Center for Advancing Translational Sciences (NCATS), 2010)
Inconclusive results are not listed. A call without a number means that no potency is given here. Active and inactive are the calls of the source. The call rests on the fitted dose curve; in most records, active means well fitted inhibition curve with a large enough effect; inconclusive means small, poorly fitted or top-dose-only effect; inactive means flat fitted curve, though single readings scatter.

Assay: Secondary Assay for lipid storage modulators: Cytotoxcity for probe SAR
Conditions: Drosophila S3 cells viability, CellTiter-Glo luminescence, 24 h, with oleic acid added (1 µL, 400 µM); series mostly up to 46.1 µM
Summary of the method: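 Drosophila S3 embryonic cells, 5,000/well, exposed to compound at several concentrations with 400 uM oleic acid stock added, 24 h at 24 degrees C; viability by CellTiter-Glo luminescence.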

| SMILES | Potency |
| --- | --- |
| CCOc1ccc(CCNC(=O)c2cc3sc(Cl)cc3n2CC)cc1OCC | inactive |
| CCOc1ccc(CCNC(=O)C2CCCCC2)cc1OCC | inactive |
| O=C(NC1CCCc2c1cnn2-c1ccc(F)cc1F)c1cnccn1 (stereo not drawn) | 3.97 µM (active) |
| O=C(NC1CCCc2c1cnn2-c1ccccc1F)c1ccc2ncccc2c1 (stereo not drawn) | 2.23 µM (active) |
| C[C@@H](NCCCc1cccc(C(F)(F)F)c1)c1cccc2ccccc12 | 28.1 µM (active) |
| COc1ccccc1NC(=S)N1CCN(c2cc(Cl)ccc2C)CC1 | inactive |
| Cc1ccc(NC(=O)c2ccc(CN3CCN(C)CC3)cc2)cc1Nc1nc(-c2cccnc2)cs1 | inactive |
| COc1ccc(-c2cnc(SCC(=O)Nc3nc(C)cs3)n2Cc2ccco2)cc1 | inactive |
| Cc1cccc(Nc2nnc(SCC(=O)Nc3nc(-c4ccc(F)cc4)cs3)s2)c1 | inactive |
| CCOc1ccc(CCNC(=O)c2csc(Br)n2)cc1OCC | inactive |
| CCOc1ccc(CCNC(=O)c2cccs2)cc1OCC | inactive |
| COc1ccc(-n2ncc3c2CCCC3NC(=O)c2cnc(C)cn2)cc1 (stereo not drawn) | 15.8 µM (active) |
| CCOC(=O)C1CCCN(C(=O)C2(NC(=O)Nc3ccc(F)cc3F)CCCCC2)C1 (stereo not drawn) | inactive |
| O=C(NC1CCCc2c1cnn2-c1ccc(F)cc1F)c1cccc(F)c1F (stereo not drawn) | 14.1 µM (active) |
| CCOc1ccc(CCNC(=O)c2ccccn2)cc1OCC | inactive |
| O=C(NC1CCCc2c1cnn2-c1ccc(F)cc1F)C1CCCCN1 (stereo not drawn) | inactive |
| Cc1ccc(-c2cnc(SCC(=O)Nc3nccs3)n2Cc2ccco2)cc1 | inactive |
| O=C(NC1CCCc2c1cnn2-c1ccc(F)cc1F)c1ccncc1 (stereo not drawn) | 1.41 µM (active) |
